In PubChem BioAssay AID1159580 (chemical genetic matrix, 2015):
The campaign covered roughly 5,500 compounds. About 2,000 (36%) were called active. Another 18% or so got no clear call; they are omitted. Rule as the data show it: active = normalized growth mostly below about 0.91 (no sharp cut-off); inconclusive = no clear call, values can overlap the other calls; inactive = mostly above about 0.92. The list shows a part of the results.

Assay: chemical genetic growth profiling, strain panel (AID 1159580);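 also: tested at 20 µM; growth read once vehicle control cultures reached saturation at 30 °C; 1 = growth at the plate median or of vehicle wells; lower values mean less growth of the strain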
Details: growth OD
[1] = S. cerevisiae deletion strains, locus YDL101C, strain DUN1, active compounds read low
[2] = S. cerevisiae deletion strains, locus YHR030C, strain SLT2, active compounds read low

Measured: normalized growth

O=C1Nc2ccccc2/C1=N/N=C\c1cc(Br)cc(Br)c1O
active: S. cerevisiae deletion strains, locus YDL214C, strain PRR2, active compounds read low 0.231 | S. cerevisiae deletion strains, locus YDR477W, strain SNF1, active compounds read low 0.246 | S. cerevisiae deletion strains, locus YER123W, strain YCK3, active compounds read low 0.233 | S. cerevisiae deletion strains, locus YER133W, strain GLC7, active compounds read low 0.249 | S. cerevisiae deletion strains, locus YFR019W, strain FAB1, active compounds read low 0.396 | S. cerevisiae deletion strains, locus YGR040W, strain KSS1, active compounds read low 0.278 | S. cerevisiae deletion strains, locus YGR052W, strain FMP48, active compounds read low 0.132 | S. cerevisiae deletion strains, locus YGR092W, strain DBF2, active compounds read low 0.121 | [2] 0.128 | S. cerevisiae deletion strains, locus YHR079C, strain IRE1, active compounds read low 0.132 | S. cerevisiae deletion strains, locus YHR082C, strain KSP1, active compounds read low 0.124 | S. cerevisiae deletion strains, locus YHR205W, strain SCH9, active compounds read low 0.0116 | S. cerevisiae deletion strains, locus YJL095W, strain BCK1, active compounds read low 0.112 | S. cerevisiae deletion strains, locus YJL157C, strain FAR1, active compounds read low 0.147 | S. cerevisiae deletion strains, locus YJR066W, strain TOR1 (second series), active compounds read low 0.393 | S. cerevisiae deletion strains, locus YJR066W, strain TOR1, active compounds read low 0.114 | S. cerevisiae deletion strains, locus YKL048C, strain ELM1, active compounds read low 0.303 | S. cerevisiae deletion strains, locus YKL067W, strain YNK1, active compounds read low 0.194 | S. cerevisiae deletion strains, locus YKL101W, strain HSL1, active compounds read low 0.225 | S. cerevisiae deletion strains, locus YKL203C, strain TOR2, active compounds read low 0.209 | S. cerevisiae deletion strains, locus YLR113W, strain HOG1, active compounds read low 0.331 | S. cerevisiae deletion strains, locus YLR133W, strain CKI1, active compounds read low 0.134 | S. cerevisiae deletion strains, locus YLR403W, strain SFP1, active compounds read low 0.0728 | S. cerevisiae deletion strains, locus YML070W, strain DAK1, active compounds read low 0.259 | S. cerevisiae deletion strains, locus YMR205C, strain PFK2 (second series), active compounds read low 0.204 | S. cerevisiae deletion strains, locus YNL006W, strain LST8, active compounds read low 0.764 | S. cerevisiae deletion strains, locus YNL020C, strain ARK1, active compounds read low 0.114 | S. cerevisiae deletion strains, locus YNL183C, strain NPR1, active compounds read low 0.128 | S. cerevisiae deletion strains, locus YNL307C, strain MCK1 (second series), active compounds read low 0.128 | S. cerevisiae deletion strains, locus YOL136C, strain PFK27, active compounds read low 0.198 | S. cerevisiae deletion strains, locus YOR061W, strain CKA2, active compounds read low 0.105 | S. cerevisiae deletion strains, locus YOR119C, strain RIO1, active compounds read low 0.184 | S. cerevisiae deletion strains, locus YOR231W, strain MKK1, active compounds read low 0.139 | S. cerevisiae deletion strains, locus YPL031C, strain PHO85, active compounds read low 0.203 | S. cerevisiae deletion strains, locus YPL153C, strain RAD53, active compounds read low 0.196 | S. cerevisiae deletion strains, locus YPL204W, strain HRR25, active compounds read low 0.199 | S. cerevisiae deletion strains, locus YPL256C, strain CLN2, active compounds read low 0.313 | S. cerevisiae deletion strains, strain NNK1, active compounds read low 0.34
inactive: S. cerevisiae deletion strains, locus YAR019C, strain CDC15, active compounds read low 0.947 | S. cerevisiae deletion strains, locus YBL105C, strain PKC1, active compounds read low 0.959 | S. cerevisiae deletion strains, locus YBR135W, strain CKS1, active compounds read low 0.964 | S. cerevisiae deletion strains, locus YBR136W, strain MEC1, active compounds read low 0.955 | S. cerevisiae deletion strains, locus YBR160W, strain CDC28, active compounds read low 0.959 | S. cerevisiae deletion strains, locus YDL017W, strain CDC7, active compounds read low 0.957 | S. cerevisiae deletion strains, locus YDL028C, strain MPS1, active compounds read low 0.95 | [1] 0.946 | S. cerevisiae deletion strains, locus YDL108W, strain KIN28, active compounds read low 0.957 | S. cerevisiae deletion strains, locus YDL132W, strain cdc53, active compounds read low 0.944 | S. cerevisiae deletion strains, locus YDR052C, strain DBF4, active compounds read low 0.944 | S. cerevisiae deletion strains, locus YDR054C, strain cdc34, active compounds read low 0.916 | S. cerevisiae deletion strains, locus YDR226W, strain ADK1, active compounds read low 0.951 | S. cerevisiae deletion strains, locus YFL009W, strain cdc4, active compounds read low 0.945 | S. cerevisiae deletion strains, locus YFL029C, strain CAK1, active compounds read low 0.949 | S. cerevisiae deletion strains, locus YFR003C, strain YPI1, active compounds read low 0.947 | S. cerevisiae deletion strains, locus YFR028C, strain CDC14, active compounds read low 0.964 | S. cerevisiae deletion strains, locus YIL147C, strain SLN1, active compounds read low 0.948 | S. cerevisiae deletion strains, locus YJR016C, strain ILV3, active compounds read low 0.969 | S. cerevisiae deletion strains, locus YKL193C, strain SDS22, active compounds read low 0.937 | S. cerevisiae deletion strains, locus YMR001C, strain CDC5, active compounds read low 0.945 | S. cerevisiae deletion strains, locus YMR277W, strain FCP1, active compounds read low 0.959 | S. cerevisiae deletion strains, locus YNL161W, strain CBK1, active compounds read low 0.943 | S. cerevisiae deletion strains, locus YNL207W, strain RIO2, active compounds read low 0.957 | S. cerevisiae deletion strains, locus YNL222W, strain SSU72, active compounds read low 0.96 | S. cerevisiae deletion strains, locus YOL078W, strain AVO1, active compounds read low 0.937 | S. cerevisiae deletion strains, locus YOR329C, strain SCD5, active compounds read low 0.937 | S. cerevisiae deletion strains, locus YPL209C, strain IPL1, active compounds read low 0.967 | S. cerevisiae deletion strains, locus YPR025C, strain CCL1, active compounds read low 0.959 | S. cerevisiae deletion strains, locus YPR106W, strain ISR1, active compounds read low 0.943 | S. cerevisiae deletion strains, locus YPR111W, strain DBF20, active compounds read low 0.933 | S. cerevisiae deletion strains, strain TSCII, active compounds read low 0.951

O=C1NC(c2ccccc2Cl)Nc2ccccc21 (stereo not drawn)
inactive: S. cerevisiae deletion strains, locus YAL013W, strain DEP1, active compounds read low 0.997 | S. cerevisiae deletion strains, locus YBR229C, strain ROT2, active compounds read low 1 | S. cerevisiae deletion strains, locus YCL061C, strain MRC1, active compounds read low 0.992 | [1] 1.01 | S. cerevisiae deletion strains, locus YDL134C, strain PPH21, active compounds read low 1.01 | S. cerevisiae deletion strains, locus YDR150W, strain NUM1, active compounds read low 0.998 | S. cerevisiae deletion strains, locus YEL061C, strain CIN8, active compounds read low 0.981 | S. cerevisiae deletion strains, locus YGR078C, strain PAC10, active compounds read low 0.997 | [2] 1.04 | S. cerevisiae deletion strains, locus YHR087W, strain rtc3, active compounds read low 0.998 | S. cerevisiae deletion strains, locus YJL187C, strain SWE1, active compounds read low 0.993 | S. cerevisiae deletion strains, locus YJR043C, strain POL32, active compounds read low 1.02 | S. cerevisiae deletion strains, locus YJR075W, strain HOC1, active compounds read low 0.97 | S. cerevisiae deletion strains, locus YLR039C, strain RIC1, active compounds read low 0.973 | S. cerevisiae deletion strains, locus YLR058C, strain SHM2 (second series), active compounds read low 1 | S. cerevisiae deletion strains, locus YLR085C, strain ARP6, active compounds read low 0.951 | S. cerevisiae deletion strains, locus YLR262C, strain YPT6, active compounds read low 0.977 | S. cerevisiae deletion strains, locus YML094W, strain GIM5, active compounds read low 0.989 | S. cerevisiae deletion strains, locus YMR219W, strain ESC1, active compounds read low 1 | S. cerevisiae deletion strains, locus YMR263W, strain SAP30, active compounds read low 1.01 | S. cerevisiae deletion strains, locus YNL153C, strain GIM3, active compounds read low 1 | S. cerevisiae deletion strains, locus YNL298W, strain CLA4 (second series), active compounds read low 0.997 | S. cerevisiae deletion strains, locus YNL322C, strain KRE1, active compounds read low 0.99 | S. cerevisiae deletion strains, locus YNR030W, strain Alg12, active compounds read low 0.984 | S. cerevisiae deletion strains, locus YPL055C, strain LGE1, active compounds read low 1.03 | S. cerevisiae deletion strains, locus YPL241C, strain CIN2, active compounds read low 0.981 | S. cerevisiae deletion strains, locus YPR135W, strain CTF4, active compounds read low 1.05 | S. cerevisiae strains, strain wild type, active compounds read low 1.01
